Laboratory results as given in PubChem BioAssay (NCATS).
Several values for one entry are separate records, joined by “and”; a condition that tells them apart may be missing. Equal values may be shown once. Results filed as inconclusive are left out. A call without a number means that no potency is given here. Activity calls are given as the source filed them. The call rests on the fitted dose curve; in most records, active means well fitted inhibition curve with a large enough effect; inconclusive means small, poorly fitted or top-dose-only effect; inactive means no such curve, though single readings can be large or run the other way.

Test: Primary qHTS for inhibitors of nuclear receptor binding SET domain protein 2 (NSD2) in an RCH-ACV wild type WT cells (2C) (AID 1645877); further: nearly all actives have a fitted effect of over 70% in size
Settings: RCH-ACV (leukaemia line) NSD2 WT (2C) viability, CellTiter-Glo, 72 h; series mostly up to 44.9 µM
Source text: Assay Provider: Jonathan D. Licht, MD
University of Florida College of Medicine, Gainesville, FL
Mutations in epigenetic regulators are common in relapsed pediatric acute lymphoblastic leukemia (ALL). Here, we uncovered the mechanism underlying the relapse of ALL driven by an activating mutation of the NSD2 histone methyltransferase (p.E1099K). […] Correction of this mutation restored glucocorticoid sensitivity. The transcriptional response to glucocorticoids was blocked in NSD2 mutant cells due to depressed glucocorticoid receptor (GR) levels and the failure of glucocorticoids to autoactivate GR expression. […] Pre-treatment of NSD2 p.E1099K cell lines and PDX samples with PRC2 inhibitors reversed glucocorticoid resistance in vitro and in vivo.
High-throughput drug screening of isogenic RCH-ACV cell lines was performed at the National Center for Advancing Translational Science (NCATS), National Institutes of Health as previously described (1). Briefly, isogenic RCH-ACV NSD2 p.E1099K mutant (9B) and WT cells (2C) were plated at 500 cells/well in a 1536-well plate with a 72-hour incubation with compounds prior to addition of CellTiter-Glo to assess cell viability. NCATS libraries screened include: NPC, MIPE 5.0, Kinase and NPACT. To determine compound activity in the qHTS assay, the concentration-response data for each sample was plotted and modeled by a four-parameter logistic fit yielding IC50 and efficacy (maximal response) values. The area under the curve (AUC) of the dose-response curve ensures both efficacy (magnitude of cell killing) and potency (concentration that elicits cell killing) are accounted for in the analysis of activity.
1. Tobie D Lee, Olivia W Lee, Kyle R Brimacombe, Lu Chen, Rajarshi Guha, Sabrina Lusvarghi, Bethilehem G Tebase, Carleen Klumpp-Thomas, Robert W Robey, Suresh V Ambudkar, Min Shen, Michael M Gottesman, Matthew D Hall. A High-Throughput Screen of a Library of Therapeutics Identifies Cytotoxic Substrates of P-glycoprotein. Mol Pharmacol. 2019, Nov;96(5):629-640.

SMILES | Potency | activity change, negative = cell killing | outcome
CC(=O)OC1CC(O)C(C)(C)C2CC(OC(C)=O)C3(C)C(CCC4(C)C(c5ccoc5)C(=O)C5OC543)C12C (stereo not given) | inactive |  | 
C/C=C(\C)C(=O)OC1CC2C(CC=C3CC(OC4CC(OC)C(OC5CC(OC)C(OC6OC(C)C(OC7OC(CO)C(O)C(O)C7O)C(OC)C6O)C(C)O5)C(C)O4)CCC32C)C2(O)CCC(C(C)=O)C12C (stereo not given) |  | -1.79% [at 9.23 µM] (inactive) | 
C=CC(C)(O)CC/C=C(\C)C(=O)O[C@H]1[C@H](O)[C@@H](CO)O[C@@H](OC(=O)[C@]23CCC(C)(C)CC2C2=CCC4[C@@]5(C)CC[C@H](O[C@@H]6O[C@H](CO[C@@H]7OC[C@H](O)[C@H](O)[C@H]7O[C@@H]7OC[C@@H](O)[C@H](O)[C@H]7O)[C@@H](O)[C@H](O)[C@H]6O)C(C)(C)C5CC[C@@]4(C)[C@]2(C)CC3)[C@@H]1OC1OC(C)C(O[C@@H]2OC[C@@H](O)[C@H](O[C@@H]3OC[C@@H](O)[C@H](O)[C@H]3O)[C@H]2O)C(O)C1O (stereo not given in full) |  | -28.4% [at 9.23 µM] (inactive) | 
CC[C@H]1CN2CC[C@H]1C[C@@H]2[C@@H](O)c1ccnc2ccc(OC)cc12 | inactive |  | 
COC1CC(O[C@H]2CC[C@@]3(C)C(=CCC4C3C(O)[C@@H](O)[C@]3(C)[C@@H](C(C)=O)CC[C@]43O)C2)OC(C)C1OC1CC(OC)C(OC2OC(C)C(O)C(O)C2O)C(C)O1 (stereo not given in full) |  | -4.48% [at 9.23 µM] (inactive) | 
COC1C(O)C(C)OC(OC2C(CO)O[C@@H](O[C@@H]3CC4CCC5C(CC[C@]6(C)[C@@H](C7=CC(=O)OC7)CC[C@]56O)[C@@]4(C)[C@H](O)C3)C(O)C2O)C1O (stereo not given in full) | 483 nM (active) |  | 
COc1cc(C)[nH]c(=O)c1CNC(=O)c1c(C)n([C@H](C)C2CCOCC2)c2ccccc12 | inactive |  | 
C1=C2CCCN[C@H]2[C@@H]2C[C@H]1[C@H]1CCCCN1C2 | inactive |  | 
COC1CC(OC2CCC3(C)C(=CCC4C3CCC3(C)C(C(C)OC5OC(COC6OC(CO)C(O)C(O)C6O)C(O)C(O)C5O)CCC43O)C2)OC(C)C1OC1OC(C)C(O)C(OC)C1O (stereo not given) |  | 0.676% [at 9.23 µM] (inactive) | 
O=C(O)c1ccnc2cc(C(OCCN3CCCCC3)c3ccccc3Cl)[nH]c12 (stereo not given) | inactive |  | 
C[CH2][Hg][S]c1ccccc1C(=O)O | 841 nM (active) |  | 
Clc1ccc(N2C[C@H]3CC[C@@H](C2)N3)nn1 | inactive |  | 
Clc1ccc(OCC2=NCCN2)cc1Cl | inactive |  | 
COC(=O)C1(C)CCC(=O)C2(C)c3c(O)cc(C(C)C)cc3C(O)C(OC(C)=O)C12 (stereo not given) | inactive |  | 
CC(C)=C1CC[C@]23CO[C@H](C2)[C@@](O)(C(=O)O)CCC13 (stereo not given in full) | inactive |  | 
CC(=O)OC1CC(O)C2(C)C(CC(OC(C)=O)C3(C)C2CCC2(C)C(c4ccoc4)C(=O)C4OC423)C1(C)C (stereo not given) | inactive |  | 
COc1cc(CCNCc2ccccc2O)c(OC)cc1C#N | inactive |  | 
COC1CC(O[C@H]2CC[C@]3(C=O)C4CC[C@]5(C)[C@@H](C6=CC(=O)OC6)CC[C@]5(O)[C@@H]4CC[C@]3(O)C2)OC(C)C1O[C@@H]1O[C@H](CO)[C@@H](O)[C@H](O)[C@H]1O (stereo not given in full) | 85.8 nM (active) |  | 
CN[C@H]1[C@H](O)[C@H](O[C@@H]2[C@@H](O)[C@H](O[C@H]3O[C@H]([C@H](C)O)[C@@H](O)[C@H](O)[C@H]3N)[C@@H](N)C[C@H]2N)OC[C@@]1(C)O | inactive |  | 
C[C@@]12C[C@@H](c3ccoc3)OC(=O)C1CC[C@]1(C)[C@H]2[C@H]2C=C[C@]1(O)C(=O)O2 (stereo not given in full) | inactive |  | 

SMILES | Potency | activity change, negative = cell killing | outcome
CCCN1CCO[C@H]2c3cc(O)ccc3OC[C@@H]21 | inactive |  | 
OCCCCC#Cc1cncc(OC[C@@H]2CCN2)c1 | inactive |  | 
C[C@@](O)(COc1ccc(C#N)cc1)C(=O)Nc1ccc(C#N)c(C(F)(F)F)c1 | inactive |  | 
CC(N)Cc1c[nH]c2ccccc12 (stereo not given) | inactive |  | 
C=C[C@H]1[C@H](O[C@@H]2O[C@H](CO)[C@@H](O)[C@H](O)[C@H]2O)OC=C2C(=O)OCC[C@H]21 | inactive |  | 
COC(=O)C12C(=O)C(C)(O)C(=O)C1(C)C(C)=CC1C34CCC(OC3=O)C(C)(CO)C4CCC12C (stereo not given) | inactive |  | 
C[C@@]1(C(=O)O)CC[C@]2(C)CC[C@]3(C)C4=CC(=O)c5cc(O)c(O)cc5[C@]4(C)CC[C@@]3(C)[C@@H]2C1 | inactive |  | 
C/C(O)=C(\C#N)C(=O)Nc1cc(Br)ccc1Br | inactive |  | 
CCC(C)(OC(C)=O)C(=O)O[C@H]1[C@H](OC(C)=O)C[C@@H]2[C@@](C)([C@@H]3C[C@H]4C=CO[C@H]4O3)[C@H](C)C[C@H](OC(C)=O)[C@@]2(COC(C)=O)[C@@]12CO2 (stereo not given in full) | inactive |  | 
C[C@H]1C(=O)O[C@H]2[C@H](O)[C@]34C5OC(=O)[C@]3(O[C@@H]3OC(=O)[C@H](O)C34[C@H](C(C)(C)C)[C@H]5O)C12O (stereo not given in full) | inactive |  | 
COC(=O)C1(C)CCC(O)C2(C)c3cc(O)c(C(C)C)cc3C(O)C(OC(C)=O)C12 (stereo not given) | inactive |  | 
COC1CC(OC2CCC3(C=O)C(CCC4C3CCC3(C)C(C5=CC(=O)OC5)CCC43O)C2)OC(C)C1OC1OC(CO)C(O)C(O)C1O (stereo not given) | 153 nM (active) |  | 
CN1CCC[C@@H]1Cc1c[nH]c2ccc(Nc3ncccc3[N+](=O)[O-])cc12 | inactive |  | 
C/C=C(\C)C(=O)OC1CC2C(C)(C)OC(=O)CC(OC(C)=O)C2(C)C2CC(OC(=O)C(C)C)C3(C)C(c4ccoc4)CC4OC43C12C (stereo not given) | inactive |  | 
CC(=O)c1c(O)c(C)c(O)c(Cc2c(O)c3c(c(C(=O)/C=C/c4ccccc4)c2O)OC(C)(C)C=C3)c1O | inactive |  | 
CCOc1ccccc1-n1c(C(C)N2CCN(C(=O)COc3ccc(Cl)cc3)CC2)nc2ccccc2c1=O (stereo not given) | 365 nM (active) and 372 nM (active) |  | 
CN(C)CCc1c[nH]c2ccc(CN3CCN(C)S3(=O)=O)cc12 | inactive |  | 
C=CC(C)(C)c1[nH]c2cccc3c2c1C[C@@H]1[C@@H]3[C@@H](OC(C)=O)[C@H](C)CN1C | inactive |  | 
COC(=O)N1CCN(C(=O)Cc2ccc(Cl)c(Cl)c2)[C@@H](CN2CCCC2)C1 | inactive |  | 
CCCCCCn1c(=O)c(C(=O)Nc2ccc(C(=O)OCCC)cc2)c(O)c2ccccc21 |  |  | inactive [at 9.23 µM]
